This is part of a sample that, as a whole, favours compounds with a hit. Of some 83,000 tested, about 20% had one in any assay.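 The test compound was applied at a single concentration to cells in 96-well plates for 48 hours, and percent growth was recorded.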 Unmarked numbers belong to inactive results. The source made the active and inactive calls. The calls were made as follows: active = growth percent below 10; inactive = the rest.

Experiment in all cases: NCI-60 one-dose screen, 48 h (100 = growth as untreated, 0 = no growth, -100 = all killed)
Conditions in all cases: 10 µM unless noted

The subject of assay [1] is SR leukemia.
For assay [2], the system named is RPMI-8226 leukemia.
The test system of assay [3] is OVCAR-8 ovarian.
Assay [4] relates to OVCAR-5 ovarian.
In assay [5] the test system is OVCAR-4 ovarian.
For assay [6], the system named is SK-OV-3 ovarian.
The subject of assay [7] is IGROV1 ovarian.
Assay [8] deals with OVCAR-3 ovarian.
Assay [9] concerns HS 578T breast.
For assay [10], the system named is NCI/ADR-RES ovarian.

Take `COc1ccc(C(=O)C/C(=C\c2ccc(Cl)cc2)C(=O)NCc2ccccc2)cc1`: the growth in assay [1] is 60.3%; in [2] it was 75.7%; in [3], 82.3%; in [4] it was 99.5%; in assay [5], 105%; in assay [6] it was 79.3%. The growth was 86.3% in assay [7], 100% in assay [8], 86.4% in assay [9] and 89.1% in [10].

For the compound `CC(=O)c1c(C)nc(SCC(=O)Nc2cccc(O)c2)n1-c1ccc(Cl)cc1`, the growth in assay [1] is 103%; in assay [2], 97%; in [3], 99.8%; in assay [4], 104%; in assay [5], 89.1%; in [6] it was 104%. Besides, the growth in assay [7] is 99%; in assay [8] it was 103%; in assay [9], 82.1%; in [10], 98.9%.

For `CSc1nnc(-c2cc3c([nH]c4ccccc43)c(-c3cccc(O)c3)n2)n1-c1ccccc1`, the growth in assay [1] is 21.7%; in assay [2], 16.2%; in [3] it was 47.1%; in assay [4], 58.7%; in assay [5], 43.7%; in assay [6], 47.4%. Further, the growth is 49.9% in assay [7], -0.418% (active) in assay [8], 25.1% in [9] and 56.6% in assay [10].

On to `Cc1[nH]c(=O)[nH]c(=O)c1Br`, for which the growth in assay [1] is 77.6%; in assay [2], 111%; in assay [3], 95.2%; in assay [4], 114%; in assay [5] it was 117%; in assay [6], 115%. Besides, the growth in [7] is 147%; in [8], 124%; in [9], 104%; in assay [10], 97.8%.

In the case of `O=C(Nc1ccc(Oc2cccc(Cl)c2)c(Cl)c1)c1cccnc1`, the growth was 19.9% in [1]; 11.9% in [2]; 32.1% in [3]; 71.2% in assay [4]; 47.8% in [5]; 34.3% in [6]. For the same compound, the growth in assay [7] was 42.1%; in assay [8], 2.66% (active); in [9], 31.1%; in assay [10], 11.9%.

Regarding `CCn1c(SCC(=O)N/N=C(\C)c2ccc(Cl)cc2)nc2c1c(=O)n(C)c(=O)n2C`, the growth in [1] is 93.4%; in [2] it was 103%; in assay [3], 99.9%; in assay [4], 99%; in assay [5], 99.8%; in assay [6] it was 109%. The growth is 96.5% in assay [7], 115% in [8], 94.4% in assay [9] and 102% in [10].

`N#CC1=C(N)Oc2c(c(=O)[nH]c3ccc(Cl)cc23)C12C(=O)c1ccccc1C2=O`: the growth in [1] is 101%; in assay [2], 96.2%; in [3], 102%; in assay [4] it was 96.1%; in assay [5] it was 93.1%; in [6] it was 101%. Moreover, the growth in [7] is 100%; in [8] it was 93.4%; in [9], 83.3%; in assay [10], 102%.

Turning to `COC(=O)c1nc(-c2ccc(C)cc2)oc1S(=O)(=O)c1cccc(OC)c1`, the growth in [1] is 0.69% (active); in assay [2] it was 94.2%; in [3], 93%; in assay [4] it was 92.1%; in [5], 107%; in [6] it was 105%. For the same compound, the growth was 81.5% in assay [7], 77.8% in assay [8], 110% in assay [9] and 103% in [10].

For the compound `O=S(=O)(c1ccccc1)n1cc2c(c1)-c1nc(Nc3ncccn3)sc1CC2`, the growth was 74.6% in assay [1]; 71.3% in assay [2]; 65% in assay [3]; 95.8% in [4]; -27.9% (active) in [5]; 66% in [6]. Also, the growth was 70.4% in assay [7], 40.3% in [8], 22.4% in assay [9] and 53% in [10].

For the compound `N#Cc1nc(-c2ccccc2)oc1S(=O)(=O)N1CCN(c2ccccc2)CC1`, the growth is 14.7% in assay [1]; 63.4% in [2]; 81.3% in [3]; 112% in assay [4]; 99.5% in assay [5]; 105% in assay [6]. Besides, the growth in assay [7] is 78.9%; in [8], 111%; in [9], 102%; in assay [10], 97.5%.

Turning to `Cn1cc(-c2nonc2-c2cn(C)c3ccccc23)c2ccccc21`, the growth in assay [1] is 16%; in assay [2] it was 14.2%; in assay [3], 17.4%; in assay [4], 35.5%; in assay [5], 56.1%; in assay [6] it was 18.7%. The growth was 45.9% in assay [7], 0.348% (active) in assay [8], 30.7% in assay [9] and 17.4% in assay [10].

For `O=C1/C(=C/c2ccc([N+](=O)[O-])cc2)COc2ccc(O)cc21`, the growth in [1] was 7.84% (active); in assay [2] it was -16.4% (active); in [3], 69.5%; in assay [4], 99%; in [5] it was 89.5%; in assay [6], 113%. In addition, the growth in assay [7] is 73.4%; in [8], 82.7%; in assay [9] it was 89.3%; in assay [10], 92.1%.

`O=[N+]([O-])c1cccc(-c2nc3cc4nc5ccccc5[nH]c4cc3n2)c1`: the growth in assay [1] is 93.4%; in assay [2], 101%; in [3] it was 98.2%; in assay [4] it was 111%; in [5], 98.3%; in assay [6] it was 102%. Further, the growth is 99.1% in [7], 98.7% in [8], 109% in [9] and 101% in assay [10].
